# From PubChem BioAssay (NCI)
# About 83,000 compounds went through this panel and 20% of them were active in at least one assay; those are over-represented in the sample as a whole.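 Single-concentration screen, 48 h exposure, 96-well plates. Endpoint: percent growth. Below 10 = active.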 The source made the active and inactive calls.
# System: OVCAR-4 ovarian
# Test: NCI-60 one-dose screen, 48 h (100 = growth as untreated, 0 = no growth, -100 = all killed)
# Conditions: 10 µM unless noted
# Method: Growth inhibition of the OVCAR-4 human tumor cell line is measured as a screen for anti-cancer activity. Cells are grown in 96 well plates and exposed to the test compound for 48 hours. Compounds are tested at a single concentration, which is 10^-5 M for most compounds. The reported endpoint is percent growth (GI% or GIPRCNT), where numbers from 0 - 100% represent growth inhibition, and numbers from -100% - 0 represent cell death. For example, a value of 40 represents 60% growth inhibition. A value of 0 means no net growth occurred over the course of the experiment. A value of -40 indicates 40% of cells at the beginning of the experiment died by the end of the experiment. A value of -100 means all cells are dead at the end of the experiment.
# NCI-60 Human Tumor Cell Lines Screen was performed using the standard one-dose NCI protocol, which is described in more detail at https://dtp.cancer.gov/discovery_development/nci-60/default.htm.
# Compounds with GIPRCNT values below 10 were considered active. Activity score was based on GIPRCNT using the following formula: […]
# Score is 0 for GIPRCNT values of 100 or above, 50 for GIPRCNT values of 0, and 100 for GIPRCNT values of -100.
row,Structure (SMILES),growth
1,O=C(COc1ccc(/C=C2\SC(=O)NC2=O)cc1)Nc1ccc(C(=O)/C=C/c2cc3ccccc3nc2Cl)cc1,42.2% (inactive)
2,COc1ccc([C@H]2[C@H](O)C(=O)N2c2cc(OC)c(OC)c(OC)c2)cc1,69.8% (inactive)
3,O=C1NC(=O)/C(=C/c2ccc(OCc3cc4ccccc4nc3Cl)cc2)S1,93.5% (inactive)
4,Cc1cccc(NC(c2cc3cccc4ccc5cccc2c5c43)c2nnnn2C(C)(C)C)c1C (stereo not given),85.2% (inactive)
5,COc1ccc([C@@H]2[C@@H](O)C(=O)N2c2cc(OC)c(OC)c(OC)c2)cc1Cl,68.7% (inactive)
6,CS(=O)(=O)c1nccc(-c2c(-c3ccc(F)c(OCc4ccccc4)c3)nc3sccn23)n1,104% (inactive)
7,COc1cc([C@H]2OC[C@H]3[C@@H]2CO[C@@H]3c2ccc(O)c(OC)c2)ccc1O,96.6% (inactive)
8,CNC(=O)c1cc(Oc2ccc3nc(NC(=O)c4ccc(CN5CCN(C)CC5)c(C(F)(F)F)c4)sc3c2)ccn1,52.4% (inactive)
9,N#Cc1c(-c2cccs2)cc(-c2cnccn2)nc1SCC(=O)NNC(=S)Nc1ccc(F)cc1,96.3% (inactive)
10,C=CCn1c(SCC(=O)Nc2cccc(C(=O)/C=C/c3ccc(OC)c(OC)c3)c2)nc2ccccc2c1=O,87.6% (inactive)
11,CN(C)C(=O)C1=NC(CO)C(=O)N(c2ccc(Cl)cc2)N1 (stereo not given),114% (inactive)
12,N/C(=N\c1nc2c(Cl)cccc2s1)C(Cl)(Cl)Cl,76% (inactive)
13,O=C1c2c(c3c4cc(O)ccc4oc3c3[nH]c4ccccc4c23)C(=O)N1O,22% (inactive)
14,CC1(C)CC[C@]2(C(=O)O)CC[C@]3(C)C(=CCC4[C@@]5(C)C[C@@H](O)[C@@H]6OC(c7ccccc7O)OC[C@@]6(C)C5CC[C@]43C)C2C1 (stereo not given in full),63.6% (inactive)
15,Cc1ccc(-c2cc(-c3cccc4ccccc34)n3c(n2)nc2ccccc23)cc1,79.6% (inactive)
16,CCCC(=O)NC(c1cccnc1)c1cc(C(C)=O)c2cccnc2c1O (stereo not given),19.6% (inactive)
17,CS(=O)c1nccc(-c2c(-c3ccc(F)c(OCCc4ccc(F)cc4)c3)nc3sccn23)n1 (stereo not given),82.1% (inactive)
18,O=C(CSc1nnc(-c2ccc(Cl)cc2)n1-c1ccccc1)Nc1ccc(F)cc1,98.3% (inactive)
19,CCOC(=O)Nc1ccc(-c2nc(-c3cccc(O)c3)c(-c3ccnc(Br)c3)[nH]2)cc1,13.6% (inactive)
20,O=C(/C=C1\C=CN(CCCCO)c2ccccc21)n1ccc2ccccc21,107% (inactive)

row,Structure (SMILES),growth
1,O=S(=O)(Nc1cc(Cl)cc(Cl)c1)c1ccc(-c2cnc(C3CC3)o2)cc1,63.6% (inactive)
2,COc1cc2c3c(n(CCCN4CCCCC4)c(=O)c2cc1OC)-c1cc2c(cc1C3=O)OCO2,-74.1% (active)
3,CC(C)(C)n1nnnc1C(Nc1nccs1)c1cc2cccc3ccc4cccc1c4c32 (stereo not given),95.3% (inactive)
4,COc1ccc(OC)c([C@H]2c3[nH]c4ccccc4c3C[C@H]3C(=O)N(CCCCCCC(=O)NO)CC(=O)N23)c1,80% (inactive)
5,Oc1ccc(CSc2nnc(-c3cnccn3)o2)c2cccnc12,36.6% (inactive)
6,CCOC(=O)c1ccc(N/C=C/C(=O)c2ccccc2)cc1,105% (inactive)
7,CCN1C(=O)N(CC)C2SC(N/N=C/c3ccccc3F)=NC21 (stereo not given),68.4% (inactive)
8,Cc1ccc(NC(=O)N[C@@H](Cc2cc(F)cc(F)c2)C(=O)NC2C(=O)N3CCC[C@H]3C(=O)N3CCCC[C@H]3C(=O)N[C@@H](C)C(=O)N3C[C@H](C)C[C@H]3C(=O)O[C@H]2C)c(F)c1 (stereo not given in full),23.9% (inactive)
9,O=C1c2c(c3c4cc(Br)ccc4[nH]c3c3ccc4ccccc4c23)C(=O)N1CCN1CCNCC1,103% (inactive)
10,CN(c1ccc(Cl)cc1)S(=O)(=O)c1ccc(-c2cnc(C3CC3)o2)cc1,54.7% (inactive)
11,Cc1ccccc1NC1CC(=O)N(c2ccc(Cl)cc2Cl)C1=O (stereo not given),97.5% (inactive)
12,NS(=O)(=O)c1ccc(Nc2nc(N/N=C/c3ccc([N+](=O)[O-])cc3)nc(Nc3ccccc3)n2)cc1,55.8% (inactive)
13,CC(c1ccccc1)N1C(=O)/C(=C/c2csc(C#N)n2)SC1=S (stereo not given),98.1% (inactive)
14,CCN1C(=O)N(CC)C2C1NN=C1SC(c3ccccc3)=CC(=O)N12 (stereo not given),72.5% (inactive)
15,CCC(=O)Nc1cc(Nc2cc(NC3CC3)n3ncc(C#N)c3n2)ccc1C,17.1% (inactive)
16,COC1=C(c2ccccc2)C(=O)C(OC)=C(c2ccccc2)C1=O,59.6% (inactive)
17,C=CCn1c(SCC(=O)Nc2cccc(C(=O)/C=C/c3cc(OC)c(OC)c(OC)c3)c2)nc2ccccc2c1=O,66.5% (inactive)
18,Oc1ccc(CSc2nnc(-c3ccc(Oc4ccccc4)cc3)o2)c2cccnc12,-36.5% (active)
19,Cn1cc(-c2nn3cc(-c4ccncc4)nc3s2)c2cc(Cl)ccc21,78.6% (inactive)
20,Fc1ccccc1/C=C(/C1=NCCN1)n1cnc2ccccc21,90.9% (inactive)
